Wnt bcat act: activates Wnt/beta-catenin signaling in a reporter cell assay; activation, % at 9.35 µM; activator, plate reader; hit rate 1.2% among 300,000; AID 743398; in the data active = activation above about 30%, passing the limit was not always enough; inconclusive = no clear call, values can overlap the other calls;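 note: 0% = neutral control wells and 100% = positive control wells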
PvdQ inh: P. aeruginosa PvdQ acylase inhibition; purified PvdQ acylase, fluorescence plate reader; inhibition, % at 10 µM; hit rate 0.063% among 340,000; AID 488965; in the data active = inhibition above about 30%, passing the limit was not always enough; inconclusive = no clear call, values can overlap the other calls;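 note: 0% = vehicle neutral wells and 100% = reference inhibitor wells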
esBAF inh: inhibitors of esBAF chromatin remodeling in mouse ES cells. Bmi1-luciferase knock-in reporter, 24 h; 100% = twice the neutral-well signal. reporter increase, % at 12.5 µM. hit rate 2% among 350,000. AID 602393; in the data active = activation above about 40%; inconclusive = no clear call, values can overlap the other calls;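 note: 0% = median of the plate's neutral control wells and 100% = double that signal; a rise in the Bmi1 reporter signal indicates esBAF inhibition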
Glyco luc inh: blocks N-linked glycosylation in D54 reporter cells. D54 ERlucT glycosylation luciferase reporter, 24 h; percent of 100 nM tunicamycin response. reporter increase, % at 12.5 µM. hit rate 0.23% among 360,000. AID 588692;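 active = mean luciferase reporter signal, scaled so untreated is 0 and the glycosylation-blocking control 100, at or above a set limit in every replicate; inconclusive = mean reaches the limit but not every replicate does; inactive = mean below the limit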;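 note: luciferase carries N-glycosylation sites so blocking glycosylation raises the light; 0% = median of neutral control wells and 100% = median of 100 nM tunicamycin wells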
Vif imaging: blocks HIV Vif function; AID 602346; HEK293T cells, Vif self-association by quenched fluorescence, imaging, 24 h; hit rate 0.35% among 340,000; inhibition, % at 7.49 µM; in the data active = inhibition above about 50%, passing the limit was not always enough; inconclusive = no clear call, values can overlap the other calls; inactive = below about 31%
MITF act: activators of MITF-driven TRPM1 promoter activity in SK-MEL-5 cells; activation, % at 12.5 µM; hit rate 0.75% among 300,000; SK-MEL-5 TRPM1-promoter luciferase, 24 h; % of positive control, neutral wells = 0;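 active = mean activation of at least 80% with every replicate also reaching 80%; inconclusive = mean reaches 80% but some replicate falls short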;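 note: 0% = neutral control wells and 100% = parthenolide positive control wells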
An asterisk follows results filed as active; ? = inconclusive; . = no result shown. Sampled rows, rich in hits. Any-hit rate of the full collection: about 2.9%.

SMILES	Wnt bcat act	PvdQ inh	esBAF inh	Glyco luc inh	Vif imaging	MITF act
Cc1cc(Br)ccc1SCC(=O)OCC(=O)NC1CCCC1	-7	-1	-3	2	-13	9
CO[C@@H]1CN(C)C(=O)c2ccc(NC(=O)NC(C)C)cc2OC[C@@H](C)N(C)C[C@@H]1C	.	.	-4	.	.	.
Cc1csc(C(C#N)C(=O)c2cc3ccccc3o2)n1 (stereo not drawn)	25	-12	46*	-3	-10	62
COc1ccc(/C(C)=N/Nc2nccnc2Cl)cc1	29	-6	46*	0	-6	65
CCOC(=O)c1c(C)[nH]c(C)c1C(=O)COC(=O)C1CC(=O)N(CCc2ccccc2)C1 (stereo not drawn)	-2	-11	-2	4	51*	-9
O=C(O)C1CCN(C(=O)CSc2nc3ccccc3s2)CC1	-1	-4	-11	3	6	6
O=C(CSc1ccc(-c2cccs2)nn1)N1CCCCCC1	.	-5	50*	-3	-12	-7
Cn1c(=NC(=O)COc2ccccc2)sc2cccc(F)c21	-2	-13	57*	0	-7	63
O=C(c1ccccc1)c1cc2ccccc2oc1=O	-1	-8	48	1	-10	29
O=C(Nc1cccc(Cl)c1)Nc1ccc2c(c1)OCO2	32*	-13	58*	-5	-2	43
O=C(C[C@@H]1C[C@H]2c3cc(NC(=O)C4CCC4)ccc3O[C@H]2[C@@H](CO)O1)NCC1CC1	.	.	2	.	.	.
Cc1sc(NC(=O)C2CCCCC2C(=O)O)c(C(N)=O)c1-c1ccc(C(C)C)cc1 (stereo not drawn)	.	-1	62*	1	2	31
CO[C@H](C(=O)N(C)C[C@H]1OCc2ccccc2-c2c(n(C)c3ccccc23)C(=O)N([C@@H](C)CO)C[C@@H]1C)c1ccccc1	.	.	12	.	.	.
Oc1cccc(/C=C/c2ccc3cccc(O)c3n2)c1	40*	-1	5	-9	-11	12
Cc1ccc2nc(-c3ccc(NC(=S)NC(=O)CC(C)C)cc3)sc2c1	52*	4	73*	0	2	.
Cc1ccc(C)c(NC(=O)c2cc3ccccc3o2)c1	3	-13	74*	-1	1	.
CNC[C@@H]1Oc2c(NC(=O)NC(C)C)cccc2C(=O)N([C@@H](C)CO)C[C@@H]1C	.	.	-2	.	.	.
CC(Nc1nc(-c2ccncc2)nc2ccccc12)c1ccccc1 (stereo not drawn)	-2	2	-3	9	5	9
O=C1CCC(C(=O)N2CCSCC2)CN1CCc1ccccc1 (stereo not drawn)	-4	8	0	-1	-2	2
Cc1ccc2c(c1)[C@H]1[C@H](CO2)[C@H](c2ccccc2)[C@]2(C)C(=O)Nc3cc(F)c(F)cc3C(=O)N12	-6	-15	-57	11	-4	-14
CCC(=O)N(C)C[C@@H]1Oc2ncc(-c3ccc(C#N)cc3)cc2C(=O)N([C@@H](C)CO)C[C@@H]1C	.	.	-2	.	.	.
Cc1ccc2[nH]c(=O)c(-c3nc4ccccn4c3NCc3ccco3)cc2c1	55*	12	29	2	-3	14
CCCC1Oc2ccccc2C(=O)N(CC(=O)c2ccc3c(c2)OCCO3)C1=O (stereo not drawn)	1	-12	60*	0	1	67
O=C(Nc1nc2c(ccc3ccccc32)s1)c1ccco1	38*	4	27	3	-10	20
O=C(NCCn1ccc2ccccc21)c1ccc2c(c1)OCO2	38*	-2	52*	-7	.	77
SMILES	Wnt bcat act	PvdQ inh	esBAF inh	Glyco luc inh	Vif imaging	MITF act
O=C(Nc1cccc(-c2cn3c(n2)SCC3)c1)c1ccc2c(c1)OCO2	9	-18	49*	2	-8	19
O=C(NCc1ccccc1)c1ccc(Cl)c(NC2=NC3CS(=O)(=O)CC3S2)c1 (stereo not drawn)	0	2	0	0	60*	.
C[C@@H]1CN([C@@H](C)CO)C(=O)c2cc(NS(=O)(=O)c3ccc(F)cc3)ccc2O[C@@H](C)CCCCO[C@H]1CN(C)Cc1ccc(C(=O)O)cc1	.	.	1	.	.	.
COC(=O)c1cn(C(=O)/C=C/c2ccc(OC)c(OC)c2)c2ccccc12	1	-12	.	36*	5	23
C[C@@H]1CN([C@@H](C)CO)S(=O)(=O)c2ccc(-c3cccc(C#N)c3)cc2O[C@@H]1CN(C)C(=O)C1CC1	.	.	-6	.	.	.
Cc1ccc(CNCCCSc2ncccn2)cc1	1	-16	4	0	60*	15
Cc1noc(C)c1NC(=O)N(C)C[C@@H]1Oc2ccc(NC(=O)NC(C)C)cc2C(=O)N([C@@H](C)CO)C[C@H]1C	.	.	1	.	.	.
Cc1cccc(NC(=O)c2ccoc2C)n1	.	-9	45*	-1	-9	33
O=C(C[C@@H]1CC[C@H]2[C@@H](COC[C@@H](O)CN2Cc2ccncc2)O1)NCc1ccccc1Cl	.	.	-2	.	.	.
CC(=O)c1cnc2c(-c3ccc(Cl)cc3)cnn2c1C	.	14	75*	1	.	73
COc1ccccc1NC(=O)Nc1ccc(C(=O)N2CCCCC2)cc1	15	-7	37	-5	27	111*
CCOC(=O)c1cccc(NC(=O)c2cccnc2)c1	.	5	4	2	-8	-3
COC(=O)c1ccc(-n2c(C)cc(C(=O)CCl)c2C)cc1	0	12	6	12	5	-86
Fc1ccc(/C=N/Nc2cc(N3CCOCC3)ncn2)cc1	26	-17	9	4	5	77
O=C(O)COCC(=O)Nc1cc(C(F)(F)F)cc(C(F)(F)F)c1	2	-5	.	3	12	-9
COc1ccc(/C(=N/Nc2ncnc3ccccc23)C(=O)O)cc1	21	6	59*	0	7	-1
Cc1nnc(SC(C)C(=O)Nc2sc3c(c2C#N)CCCC3)[nH]c1=O (stereo not drawn)	-2	8	8	1	53*	4
COc1ccc(NC(=O)N(C)C[C@@H]2Oc3ccc(NC(=O)c4ccncc4)cc3C(=O)N([C@H](C)CO)C[C@H]2C)cc1	.	.	5	.	.	.
O=C(NC1=NCCS1)Nc1ccccc1	42*	-7	.	-8	-3	41
NC(=S)N/N=C/C=C/c1ccccc1	1	-2	.	0	-6	10
COc1ccc2nc(NC(=O)Nc3cccc4ccccc34)sc2c1	7	0	.	2	5	79
CCCC#Cc1ccc2c(c1)O[C@H](CN(C)C(=O)c1cnccn1)[C@@H](C)CN([C@@H](C)CO)S2(=O)=O	.	.	5	.	.	.
O=C(NCC1CCCCC1)c1cc(S(=O)(=O)N2CCCCC2)ccc1Cl	6	-4	7	-1	-4	1
CC(C)NC(=O)NCC[C@@H]1CC[C@@H](NS(=O)(=O)c2ccc(-c3ccccc3)cc2)[C@H](CO)O1	.	.	7	.	.	.
Cc1ccc(S(=O)(=O)N[C@H]2C=C[C@H](CC(=O)NCc3ccc(Cl)c(Cl)c3)O[C@H]2CO)cc1	.	.	15	.	.	.
CCOC(=O)CNc1ncnc2nc[nH]c12	-1	-9	-2	0	6	.

Screening data from PubChem BioAssay.
